Assay results taken from the supplement of paper PMC5919970.
Counter-ions that a name gives are not always drawn. Whole data set: some 2,000 compounds, median “fractional viability relative to vehicle” near 0.91, cut for the lowest 2% near 0.045. For the sample, the lowest values were picked, then their nearest neighbours and some compounds at random.

Tested on: TYKNU
Test: fractional viability relative to vehicle; TYKNU is a high-grade serous ovarian cancer line; higher = less growth inhibition
Settings: 72 h
How it was run: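 TYKNU control cells or lentiCRISPRv2 knockout derivatives were plated at 500 cells per well in duplicate into drug-stamped 384-well plates holding a ~2100-compound library at 2 or 10 μM. Culture was in RPMI 1640 with 10% FBS at 37 °C in 5% CO2, with 72 h of drug treatment. Viability was measured by Cell Titer Glo luminescence, and the averaged duplicate treatment wells were normalised to duplicate control wells at the same plate position.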

[1] = 2uM, genotype: DNM1L knockout (sgDNM1L #1)
[2] = 2uM, genotype: sgCTRLA1 (non-targeting control)
[3] = 10uM, genotype: DNM1L knockout (sgDNM1L #1)
[4] = 10uM, genotype: sgCTRLA1 (non-targeting control)

| SMILES | fractional viability [1] | fractional viability [2] | fractional viability [3] | fractional viability [4] |
| --- | --- | --- | --- | --- |
| O=CN1CC/C(=C/c2ccc3c(c2)OCO3)C1=O | 0.723 | 0.973 | 0.78 | 0.692 |
| OC[C@H]1O[C@@H](OCCc2ccc(O)cc2)[C@H](O)[C@@H](O)[C@@H]1O [Salidroside] | 0.968 | 1.14 | 0.842 | 1.07 |
| O=C(c1cc(Cc2n[nH]c(=O)c3ccccc23)ccc1F)N1CCN(C(=O)C2CC2)CC1 | 0.967 | 1.06 | 0.727 | 1.02 |
| CCN1CCN(Cc2ccc(Nc3ncc(F)c(-c4cc(F)c5nc(C)n(C(C)C)c5c4)n3)nc2)CC1 | 0.289 | 0.473 | 0.0303 | 0.0236 |
| C[N+](C)(C)C[C@H](O)CC(=O)[O-] [L-carnitine] | 1.12 | 1.14 | 0.8 | 1.07 |
| Cc1nnc(C(=O)NC(C)(C)c2nc(C(=O)NCc3ccc(F)cc3)c(O)c(=O)n2C)o1 [Raltegravir (MK-0518)] | 0.979 | 1.07 | 0.879 | 1.06 |
| CN(C)C(=S)NN=C(c1ccccn1)c1ccccn1 | 0.177 | 0.132 | 0.255 | 0.107 |
| O=C(Nc1cccc(Cl)c1)c1ccccn1 | 1.06 | 1.05 | 0.971 | 1.12 |
| Clc1ccc(NN=C(c2ccccc2)c2ccccn2)nc1 | 0.116 | 0.0468 | 0.0355 | 0.0108 |
| CCC[S+]([O-])c1ccc2[nH]c(NC(=O)OC)nc2c1 (configuration not stated) [Albendazole Oxide] | 1.04 | 0.909 | 0.505 | 0.562 |
| CC1(C)CC(=O)c2c(C(F)(F)F)nn(-c3ccc(C(N)=O)c(N[C@H]4CC[C@H](OC(=O)CN)CC4)c3)c2C1 | 0.976 | 1.16 | 0.981 | 1.09 |
| CC[C@H](NC(=O)[C@H](C)NC)C(=O)N1C[C@@H](O)C[C@H]1Cc1c(-c2[nH]c3cc(F)ccc3c2C[C@@H]2C[C@H](O)CN2C(=O)[C@H](CC)NC(=O)[C@H](C)NC)[nH]c2cc(F)ccc12 [Birinapant] | 0.772 | 1.15 | 0.653 | 0.949 |
| COc1ccc(-c2nc(N3CCOCC3)c3sc(CN(C)c4ncc(C(=O)NO)cn4)cc3n2)cn1 | 0.0583 | 0.0505 | 0.0565 | 0.0395 |
| CS(=O)(=O)N1CCN(Cc2cc3nc(-c4cccc5[nH]ncc45)nc(N4CCOCC4)c3s2)CC1 | 0.627 | 0.588 | 0.272 | 0.249 |
| Cc1c(CN2CCN(C(=O)[C@H](C)O)CC2)sc2c(N3CCOCC3)nc(-c3cnc(N)nc3)nc12 | 0.214 | 0.238 | 0.175 | 0.15 |
| O=C(Nc1c(Cl)cncc1Cl)c1ccc(OC(F)F)c(OCC2CC2)c1 [Roflumilast] | 0.966 | 0.959 | 0.921 | 1 |
| Cc1cc(C)c(S(=O)(=O)n2cc(C)cc2C)c(C)c1 | 0.788 | 0.862 | 0.757 | 0.765 |
| CC(C)NC[C@H](O)COc1ccc(CCOCC2CC2)cc1 [Levobetaxolol HCl] | 1.13 | 1.21 | 0.846 | 1.27 |
| C=CC(=O)Nc1cccc(Nc2nc(Nc3ccc(NC4CN(CCF)C4)cc3OC)ncc2C(F)(F)F)c1 | 0.67 | 0.752 | 0.164 | 0.154 |
| C=CC(=O)Nc1cc(Nc2nccc(-c3cn(C)c4ccccc34)n2)c(OC)cc1N(C)CCN(C)C | 0.614 | 0.895 | 0.0431 | 0.0512 |

| SMILES | fractional viability [1] | fractional viability [2] | fractional viability [3] | fractional viability [4] |
| --- | --- | --- | --- | --- |
| C=CC(=O)Nc1cc(Nc2nccc(-c3c[nH]c4ccccc34)n2)c(OC)cc1N(C)CCN(C)C | 0.324 | 0.409 | 0.0466 | 0.0525 |
| COc1nc(OCc2cccc(-c3ccccc3)c2C)ccc1CNCCNC(C)=O [PD-1/PD-L1 inhibitor 2] | 0.852 | 0.872 | 0.501 | 0.0875 |
| O=C(/C=C\n1cnc(-c2cc(C(F)(F)F)cc(C(F)(F)F)c2)n1)NNc1ccccn1 [Verdinexor (KPT-335)] | 0.137 | 0.13 | 0.162 | 0.121 |
| C[C@@H]1O[C@@H](O[C@H]2[C@H](Oc3cc(O)c4c(c3)O[C@H](c3ccc(O)cc3)CC4=O)O[C@H](CO)[C@@H](O)[C@@H]2O)[C@H](O)[C@H](O)[C@H]1O [Naringin] | 0.915 | 1.12 | 0.827 | 1 |
| c1nc2c(NC3CCCCC3)nc(Nc3ccc(N4CCOCC4)cc3)nc2[nH]1 [Reversine] | 0.545 | 0.579 | 0.229 | 0.216 |
| CN1CCC(Nc2nc(Nc3ccc(Oc4ccccc4)cc3)c3c(=O)[nH]cc(Br)c3n2)CC1 | 0.131 | 0.279 | 0.0286 | 0.0109 |
| C=C1CC[C@H](O)C/C1=C/C=C1\CCC[C@]2(C)[C@@H]([C@H](C)/C=C/[C@H](C)C(C)C)CC[C@@H]12 [Vitamin D2] | 1.19 | 1.02 | 0.175 | 0.739 |
| O=C1NC(=O)/C(=C/c2cccc(C(F)(F)F)c2)S1 | 0.748 | 0.945 | 0.687 | 0.786 |
| COc1ccc2c(c1)CCC1C2CCC2(C)C(NCCCCCCN3C(=O)C=CC3=O)CCC12 (configuration not stated) | 0.849 | 0.972 | 0.942 | 0.781 |
| C[C@H]1O[C@@H](n2cc(F)c(=O)[nH]c2=O)[C@H](O)[C@@H]1O [Doxifluridine] | 1.11 | 1.13 | 0.893 | 1.06 |
| CCCCc1oc2ccc(NS(C)(=O)=O)cc2c1C(=O)c1ccc(OCCCN(CCCC)CCCC)cc1 [Dronedarone HCl] | 0.712 | 0.919 | 0.0442 | 0.0545 |
| CN(CCOc1ccc(NS(C)(=O)=O)cc1)CCc1ccc(NS(C)(=O)=O)cc1 [Dofetilide] | 0.999 | 0.981 | 0.838 | 0.933 |
| CCCCc1oc2ccccc2c1C(=O)c1cc(I)c(OCCN(CC)CC)c(I)c1 [Amiodarone HCl] | 0.996 | 1.07 | 0.736 | 0.965 |
| CN(C)c1nc(N(C)C)nc(N(C)C)n1 [Altretamine] | 1.05 | 1.07 | 0.977 | 1.03 |
| CNC(=O)c1ccccc1Oc1nc(Nc2cc(OC)c(OC)c(OC)c2)ncc1Br | 0.847 | 0.94 | 0.581 | 0.589 |
| CN(CC(=O)N(Cc1ccc(C2CCCCC2)cc1)c1ccc(C(=O)O)cc1)S(=O)(=O)c1c(F)c(F)c(F)c(F)c1F | 0.435 | 0.661 | 0.042 | 0.0176 |
| FC(F)(F)c1ccc(/C=C/c2nc(COc3ccc(CCCCn4ccnn4)cc3)co2)cc1 [Mubritinib (TAK 165)] | 0.716 | 0.534 | 0.545 | 0.517 |
| O=C1CCC[C@@H]2[C@H]3CCC[N+]4([O-])CCC[C@@H](CN12)[C@@H]34 (some centres not stated) [Oxymatrine] | 0.927 | 1.15 | 0.812 | 1.1 |
| CC1=CC(=O)NS(=O)(=O)O1 [Acesulfame Potassium] | 1.16 | 1.13 | 0.791 | 1.17 |
| CC(C)(C)c1ccc(S(=O)(=O)/C=C/C#N)cc1 | 0.119 | 0.091 | 0.0418 | 0.0217 |

| SMILES | fractional viability [1] | fractional viability [2] | fractional viability [3] | fractional viability [4] |
| --- | --- | --- | --- | --- |
| Cc1ccc(S(=O)(=O)/C=C/C#N)cc1 | 0.0925 | 0.0355 | 0.0225 | 0.01 |
| C/C=C1/[C@H](O[C@@H]2O[C@H](CO)[C@@H](O)[C@H](O)[C@H]2O)OC=C(C(=O)OC)[C@H]1CC(=O)OCCc1ccc(O)c(O)c1 [Oleuropein] | 0.773 | 0.978 | 0.843 | 0.774 |
| CC[C@H](C)C[C@H](C)CCCCCCCCC(=O)N[C@H]1C[C@@H](O)[C@@H](NCCN)NC(=O)[C@@H]2[C@@H](O)CCN2C(=O)[C@H]([C@H](O)CCN)NC(=O)[C@H]([C@H](O)[C@@H](O)c2ccc(O)cc2)NC(=O)[C@@H]2C[C@@H](O)CN2C(=O)[C@H]([C@@H](C)O)NC1=O [Caspofungin Acetate] | 0.98 | 1.17 | 0.637 | 1.01 |
| Cc1ncc(Cl)cc1NCc1ccc(C(=O)N[C@@H](CC2CCCC2)C(=O)NC2CC2)s1 | 0.845 | 0.992 | 0.838 | 0.778 |
| CCOc1ccc(Cc2cc([C@@H]3O[C@H](SC)[C@@H](O)[C@H](O)[C@H]3O)ccc2Cl)cc1 [Sotagliflozin (LX4211)] | 0.825 | 1.02 | 0.592 | 0.694 |
| COC(=O)C[C@H](NC(=O)[C@H](C)NC(=O)[C@@H](NC(=O)OCc1ccccc1)C(C)C)C(=O)CF | 0.89 | 1.14 | 0.837 | 1.1 |
| COc1cc(N2CCC(N)CC2)ccc1Nc1ncc(Cl)c(-c2c[nH]c3ccccc23)n1 | 0.359 | 0.386 | 0.0459 | 0.0363 |
| CNC(=O)c1ccccc1Nc1nc(Nc2ccc(N3CCOCC3)cc2OC)ncc1Cl | 0.85 | 0.837 | 0.292 | 0.206 |
| CCOc1cc(N2CCC(O)CC2)ccc1Nc1ncc2c(n1)N(C)c1ccccc1C(=O)N2C | 0.651 | 0.842 | 0.539 | 0.531 |
| CN(N=O)C(=O)NC1C(O)OC(CO)C(O)C1O (configuration not stated) [Streptozotocin (STZ)] | 1.1 | 1.2 | 0.905 | 1.2 |
| C/C(=N\NC(=O)c1cccc(S(=O)(=O)N2CCOCC2)c1)c1cc(Cl)ccc1O | 0.348 | 0.356 | 0.242 | 0.136 |
| COc1ccc(-c2cnc3c(-c4cccc5ncccc45)cnn3c2)cc1 | 1.18 | 1.28 | 1.1 | 1.2 |
| c1cc(-c2cnn3cc(-c4ccc(N5CCNCC5)cc4)cnc23)c2cccnc2c1 | 0.0431 | 0.069 | 0.0409 | 0.021 |
| COc1cc(-c2cc(-c3ccc(N4CCNCC4)cc3)cnc2C)cc(OC)c1OC | 0.714 | 1.02 | 0.834 | 0.772 |
| CNC(=O)c1cccc(-c2ccc3c(N4CCOC[C@@H]4C)nc(N4CCOC[C@@H]4C)nc3n2)c1 | 0.277 | 0.218 | 0.201 | 0.237 |
| CCCCCCCc1ccc(CCc2cccc(O)c2C(=O)O)cc1 | 0.825 | 1.04 | 0.896 | 0.765 |
| CCCCCCCCc1ccc(CCC(N)(CO)CO)cc1 [Fingolimod (FTY720) HCl] | 0.722 | 1.02 | 0.0372 | 0.0418 |
| CCCCCCCCCCCCc1ccc(S(=O)(=O)Nc2nncs2)cc1 | 0.997 | 1.07 | 0.843 | 0.966 |
